Laboratory results taken from PubChem BioAssay (NCATS).
Inconclusive results are not listed. Entries that show only a call come without a potency. The source made the active and inactive calls. The call rests on the fitted dose curve; in most records, active means well fitted curve in the direction sought with a large enough effect; inconclusive means small, poorly fitted or top-dose-only effect, or another doubt; inactive means no such curve, though single readings can be large; an effect the other way counts as inactive or inconclusive.

How the values were obtained:
[1] = qHTS of pediatric cancer cell lines to identify multiple opportunities for drug repurposing: Primary screen for A673 cells (AID 1347092); further: nearly all actives have a fitted effect of over 45% in size
Method in brief: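 A673 cells (500-1,000 cells/well) were treated 48 hours at 37 degrees C with compounds at 11-point (0.78 nM to 46 µM) or 8-point (0.59 nM to 46 µM) dilutions. Viability read by CellTiter-Glo luminescence; concentration-response curves fitted.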

[2] = qHTS of pediatric cancer cell lines to identify multiple opportunities for drug repurposing: Primary screen for BT-37 cells (AID 1347094)
Method in brief: (§1)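 Cells plated at 500-1,000/well in growth medium, compounds added after 5 h. MIPE tested at 11 points (from 0.78 nM), NPC at 8 points (from 0.59 nM). CellTiter-Glo luminescence after 48 h; concentration-response curves from primary screen.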

[3] = qHTS of pediatric cancer cell lines to identify multiple opportunities for drug repurposing: Primary screen for NB-EBc1 cells (AID 1347095)
Method in brief: as §1

[4] = qHTS of pediatric cancer cell lines to identify multiple opportunities for drug repurposing: Primary screen for U-2 OS cells (AID 1347096); further: nearly all actives have a fitted effect of over 50% in size
Method in brief: (§2)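 Viability after 48 h compound treatment at 37C, 500-1,000 cells/well, read as ATP luminescence with CellTiter-Glo. Primary screens used 11-point (MIPE, 0.78 nM-46 µM) or 8-point (NPC, 0.59 nM-46 µM) final concentrations; follow-up screens used 11-point dilutions.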

[5] = qHTS of pediatric cancer cell lines to identify multiple opportunities for drug repurposing: Primary screen for Saos-2 cells (AID 1347097); further: nearly all actives have a fitted effect of over 40% in size
Method in brief: as §1

[6] = qHTS of pediatric cancer cell lines to identify multiple opportunities for drug repurposing: Primary screen for SK-N-SH cells (AID 1347098); further: nearly all actives have a fitted effect of over 65% in size
Method in brief: (§3)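 Cells (500-1,000/well) rested 5 h, then received compounds for 48 h; metabolically active cells were measured by CellTiter-Glo luminescence. Final concentrations spanned up to 46 µM (MIPE, 11-point) or 0.59 nM-46 µM (NPC, 8-point) in primary screens, 11-point in follow-ups.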

[7] = qHTS of pediatric cancer cell lines to identify multiple opportunities for drug repurposing: Primary screen for LAN-5 cells (AID 1347100)
Method in brief: as §2

[8] = qHTS of pediatric cancer cell lines to identify multiple opportunities for drug repurposing: Primary screen for BT-12 cells (AID 1347101); further: nearly all actives have a fitted effect of over 25% in size
Method in brief: as §3

[9] = qHTS of pediatric cancer cell lines to identify multiple opportunities for drug repurposing: Primary screen for SK-N-MC cells (AID 1347093)
Method in brief: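 Metabolically active cells were quantified by ATP-dependent luminescence (CellTiter-Glo, 15 min at room temperature) following 48 h treatment. Cells had been plated at 500-1,000 per well and settled for 5 h beforehand.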

[10] = qHTS of pediatric cancer cell lines to identify multiple opportunities for drug repurposing: Primary screen for NB1643 cells (AID 1347099); further: nearly all actives have a fitted effect of over 50% in size
Method in brief: as §1
Potency means the concentration at half of the fitted maximal effect.

Compound	Potency [1]	Potency [2]	Potency [3]	Potency [4]	Potency [5]	Potency [6]	Potency [7]	Potency [8]	Potency [9]	Potency [10]
COc1cc(OC)c(NC(=O)Nc2cc(C)on2)cc1Cl	inactive	inactive	inactive	inactive	inactive	inactive	inactive	inactive	–	–
CCN(CC)CCCCNc1ncc2c(n1)N(C)C(=O)N(c1c(Cl)c(OC)cc(OC)c1Cl)C2	18.7 µM (active)	–	–	inactive	inactive	6.81 µM (active)	20.9 µM (active)	–	13.2 µM (active)	16.6 µM (active)
C#C[C@]1(O)CC[C@@H]2[C@@H]3CCc4cc(O)ccc4[C@H]3CC[C@@]21C	14.8 µM (active)	–	13.2 µM (active)	–	18.7 µM (active)	24.1 µM (active)	–	–	11.8 µM (active)	–
CCCCCN=C(N)NN=Cc1c[nH]c2ccc(OC)cc12	9.35 µM (active)	–	–	–	–	inactive	–	–	3.72 µM (active)	–
COC[C@H](NC(=O)c1cnc(C)s1)C(=O)N[C@@H](COC)C(=O)N[C@@H](Cc1ccccc1)C(=O)[C@@]1(C)CO1	0.0935 µM (active)	0.273 µM (active)	0.0833 µM (active)	0.372 µM (active)	0.662 µM (active)	0.541 µM (active)	0.132 µM (active)	0.432 µM (active)	–	0.132 µM (active)
CCCNS(=O)(=O)Nc1ncnc(OCCOc2ncc(Br)cn2)c1-c1ccc(Br)cc1	inactive	inactive	inactive	inactive	inactive	inactive	–	–	–	–
Cc1nc(NC(=O)N2CCC[C@@H]2C(N)=O)sc1-c1ccnc(C(C)(C)C(F)(F)F)c1	9.35 µM (active)	–	1.48 µM (active)	inactive	–	–	5.9 µM (active)	–	0.059 µM (active)	–
CC(Oc1ccc(O)cc1)(P(=O)(O)O)P(=O)(O)O	inactive	inactive	inactive	inactive	inactive	inactive	inactive	inactive	–	inactive
Cc1coc2c1C(=O)C(=O)c1c-2ccc2c(C)cccc12	inactive	–	–	inactive	–	inactive	inactive	–	inactive	inactive
O=C(O)[C@H](CC(=O)N1C[C@@H]2CCCC[C@H]2C1)Cc1ccccc1	inactive	inactive	inactive	inactive	inactive	–	inactive	inactive	–	inactive
CC(=O)SCC(Cc1ccccc1)C(=O)NCC(=O)OCc1ccccc1 (stereo not drawn)	0.59 µM (active)	0.344 µM (active)	1.66 µM (active)	3.72 µM (active)	4.69 µM (active)	0.271 µM (active)	–	3.43 µM (active)	–	–
CC(C)(O)Cn1c(NC(=O)c2ccc(-c3cn[nH]c3)s2)nc2cc(CN3CCOCC3)ccc21	1.18 µM (active)	1.09 µM (active)	0.743 µM (active)	1.87 µM (active)	0.743 µM (active)	1.71 µM (active)	0.332 µM (active)	3.43 µM (active)	–	–
C[C@]12CCC(=O)C=C1[C@@H]1CC1[C@H]1[C@H]3[C@@H]4C[C@H]4[C@@]4(CCC(=O)O4)[C@@]3(C)CC[C@H]12 (stereo partly drawn)	inactive	inactive	inactive	inactive	inactive	inactive	–	–	–	inactive
Cc1ccc([N+](=O)[O-])cc1S(=O)(=O)N(C)N=Cc1cnc2ccc(Br)cn12	0.0074 µM (active)	0.0385 µM (active)	0.935 µM (active)	0.118 µM (active)	0.187 µM (active)	0.0108 µM (active)	–	0.0343 µM (active)	–	0.0042 µM (active)
C=C[C@@H]1CN2CCC1C[C@H]2[C@H](O)c1ccnc2ccc(OC)cc12 (stereo partly drawn)	inactive	inactive	inactive	inactive	inactive	inactive	inactive	inactive	–	–
CN1CCc2c(c3ccccc3n2Cc2ccc(C(=O)NO)cc2)C1	5.9 µM (active)	30.6 µM (active)	20.9 µM (active)	23.5 µM (active)	18.7 µM (active)	24.1 µM (active)	16.6 µM (active)	–	–	–
CC(C)(N)c1ccc(-c2nc3ccccc3nc2-c2ccccc2)cc1	5.9 µM (active)	15.3 µM (active)	18.7 µM (active)	inactive	1.05 µM (active)	21.5 µM (active)	13.2 µM (active)	–	–	–
CN(C)c1ccc2cc(C(=O)N[C@@H](CCCN=C(N)CCl)C(=O)NCc3ccccc3)ccc2c1	0.469 µM (active)	–	–	–	14.8 µM (active)	21.5 µM (active)	1.05 µM (active)	24.3 µM (active)	3.32 µM (active)	14.8 µM (active)
C[C@H](O)[C@@H]1C(=O)N2C(C(=O)O)=C(S[C@@H]3CN[C@H](CNS(N)(=O)=O)C3)[C@@H](C)[C@@H]12	inactive	inactive	inactive	inactive	inactive	–	inactive	inactive	–	inactive

Compound	Potency [1]	Potency [2]	Potency [3]	Potency [4]	Potency [5]	Potency [6]	Potency [7]	Potency [8]	Potency [9]	Potency [10]
Cc1ccc(O)c(C(CCN(C(C)C)C(C)C)c2ccccc2)c1 (stereo not drawn)	inactive	inactive	inactive	inactive	inactive	inactive	inactive	inactive	–	inactive
Cc1cnc(Nc2ccc(CN3CCOCC3)cc2)nc1Nc1cccc(S(=O)(=O)NC(C)(C)C)c1	2.96 µM (active)	17.2 µM (active)	2.64 µM (active)	7.43 µM (active)	3.72 µM (active)	3.04 µM (active)	1.32 µM (active)	9.68 µM (active)	–	3.72 µM (active)
COc1cc(OC)c(C=CS(=O)(=O)Cc2ccc(OC)c(NCC(=O)O)c2)c(OC)c1	0.148 µM (active)	–	0.187 µM (active)	–	0.059 µM (active)	7.64 µM (active)	0.148 µM (active)	–	0.0935 µM (active)	0.0372 µM (active)
COc1cc(CCc2cc(NC(=O)c3ccc(N4C[C@@H](C)N[C@@H](C)C4)cc3)n[nH]2)cc(OC)c1	14.8 µM (active)	27.3 µM (active)	14.8 µM (active)	23.5 µM (active)	5.9 µM (active)	6.07 µM (active)	4.18 µM (active)	27.3 µM (active)	–	–
C=CC(=O)Nc1ccc2ncnc(Nc3ccc(OCc4cccc(F)c4)c(Cl)c3)c2c1	0.001 µM (active)	0.0153 µM (active)	0.0526 µM (active)	5.9 µM (active)	0.0296 µM (active)	0.171 µM (active)	0.001 µM (active)	0.0172 µM (active)	–	0.0743 µM (active)
COc1cc(C)c(C=CC(C)=CC=CC(C)=CC(=O)O)c(C)c1C	inactive	–	–	inactive	inactive	inactive	–	–	18.7 µM (active)	inactive
CC(C)n1cnc2c(NCCc3ccc(O)cc3)nc(-c3csc4ccccc34)nc21	1.18 µM (active)	–	–	inactive	14.8 µM (active)	4.29 µM (active)	–	–	3.32 µM (active)	3.32 µM (active)
N#Cc1ccc(COC[C@H]2O[C@@H](n3c(NCc4ccc(Cl)c(Cl)c4)nc4c(N)ncnc43)[C@@H](O)[C@@H]2O)cc1	7.43 µM (active)	–	–	inactive	inactive	19.2 µM (active)	16.6 µM (active)	–	20.9 µM (active)	18.7 µM (active)
C[C@H](CCC(=O)O)[C@H]1CC[C@H]2[C@@H]3[C@H](O)C[C@@H]4C[C@H](O)CC[C@]4(C)[C@@H]3CC[C@]12C	inactive	inactive	inactive	inactive	inactive	inactive	inactive	–	–	–
C[C@H]1C[C@H]2[C@@H]3CCC4=CC(=O)C=C[C@]4(C)[C@@H]3C(=O)C[C@]2(C)[C@@]1(O)C(=O)CO	inactive	inactive	inactive	inactive	inactive	inactive	inactive	inactive	–	inactive
O=C1c2cccc(O)c2C(=O)c2c(O)cc(CO)cc21	inactive	inactive	inactive	inactive	inactive	inactive	inactive	inactive	–	26.4 µM (active)
COc1ccc(S(=O)(=O)Nc2cc(-c3c(O)ccc4ccccc34)c(O)c3ccccc23)cc1	7.43 µM (active)	24.3 µM (active)	8.33 µM (active)	inactive	4.69 µM (active)	–	7.43 µM (active)	30.6 µM (active)	–	18.7 µM (active)
CCOC(=O)C=C[C@H](C[C@@H]1CCNC1=O)NC(=O)[C@@H](CC(=O)[C@@H](NC(=O)c1cc(C)on1)C(C)C)Cc1ccc(F)cc1	inactive	inactive	inactive	inactive	inactive	inactive	inactive	inactive	–	inactive
O=C(C=CC=Cc1ccc2c(c1)OCO2)N1CCCCC1	inactive	inactive	inactive	inactive	inactive	inactive	inactive	inactive	–	–
c1ccc(CNc2nc(NCc3ccccc3)c3ccccc3n2)cc1	4.69 µM (active)	–	23.5 µM (active)	–	18.7 µM (active)	6.81 µM (active)	20.9 µM (active)	24.3 µM (active)	11.8 µM (active)	18.7 µM (active)
O=C(O)c1ccc(Nc2ncc3c(n2)-c2ccc(Cl)cc2C(c2c(F)cccc2F)=NC3)cc1	4.69 µM (active)	–	0.0662 µM (active)	inactive	–	–	0.0296 µM (active)	inactive	0.662 µM (active)	–
C[C@H](NC(=O)C(C#N)=Cc1cccc(Br)n1)c1ccccc1	14.8 µM (active)	–	–	–	–	–	16.6 µM (active)	–	11.8 µM (active)	16.6 µM (active)
CC(=O)NC(CS)C(=O)O (stereo not drawn)	inactive	inactive	inactive	inactive	inactive	inactive	inactive	inactive	–	–
O=C(c1ccc(F)cc1)N1CCC[C@H](c2nc(-c3ccc(F)cc3)no2)C1	inactive	inactive	inactive	inactive	inactive	13.6 µM (active)	inactive	–	–	inactive
